Only some compounds are listed: those with a hit (about 28% of all), similar ones and a draw of the others.
CYP2C19 inhib – blocks human cytochrome P450 2C19. P33261. CYP2C19 Supersomes, luciferin-H EGE luminescence, 30 min. inhibition, % at 5 µM. actives 21% (n = 96,000);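 active = CYP2C19 inhibition above a set limit at 5 µM in the primary screen, cut at about 50% in these data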;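 also: plate controls were negative control wells for no effect and 2.5 mM tranylcypromine positive control for full effect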
Pyk2 oligo antag – Pyk2 (human) oligomerization antagonism; AID 1347419; Q14289; Q293 cells, Pyk2 FERM NanoBiT luminescence; hits give low values; z-score (the deposit names both 25 µM and 10 µM); actives 0.83% (n = 99,000);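 active = Z-score of -3 or lower, scaled per plate to the spread of control and sample wells; inactive = z-score above -3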;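 also: negative z-score means lost luminescence so less FERM oligomerization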
Target sequence (Q14289 whole entry, looked up): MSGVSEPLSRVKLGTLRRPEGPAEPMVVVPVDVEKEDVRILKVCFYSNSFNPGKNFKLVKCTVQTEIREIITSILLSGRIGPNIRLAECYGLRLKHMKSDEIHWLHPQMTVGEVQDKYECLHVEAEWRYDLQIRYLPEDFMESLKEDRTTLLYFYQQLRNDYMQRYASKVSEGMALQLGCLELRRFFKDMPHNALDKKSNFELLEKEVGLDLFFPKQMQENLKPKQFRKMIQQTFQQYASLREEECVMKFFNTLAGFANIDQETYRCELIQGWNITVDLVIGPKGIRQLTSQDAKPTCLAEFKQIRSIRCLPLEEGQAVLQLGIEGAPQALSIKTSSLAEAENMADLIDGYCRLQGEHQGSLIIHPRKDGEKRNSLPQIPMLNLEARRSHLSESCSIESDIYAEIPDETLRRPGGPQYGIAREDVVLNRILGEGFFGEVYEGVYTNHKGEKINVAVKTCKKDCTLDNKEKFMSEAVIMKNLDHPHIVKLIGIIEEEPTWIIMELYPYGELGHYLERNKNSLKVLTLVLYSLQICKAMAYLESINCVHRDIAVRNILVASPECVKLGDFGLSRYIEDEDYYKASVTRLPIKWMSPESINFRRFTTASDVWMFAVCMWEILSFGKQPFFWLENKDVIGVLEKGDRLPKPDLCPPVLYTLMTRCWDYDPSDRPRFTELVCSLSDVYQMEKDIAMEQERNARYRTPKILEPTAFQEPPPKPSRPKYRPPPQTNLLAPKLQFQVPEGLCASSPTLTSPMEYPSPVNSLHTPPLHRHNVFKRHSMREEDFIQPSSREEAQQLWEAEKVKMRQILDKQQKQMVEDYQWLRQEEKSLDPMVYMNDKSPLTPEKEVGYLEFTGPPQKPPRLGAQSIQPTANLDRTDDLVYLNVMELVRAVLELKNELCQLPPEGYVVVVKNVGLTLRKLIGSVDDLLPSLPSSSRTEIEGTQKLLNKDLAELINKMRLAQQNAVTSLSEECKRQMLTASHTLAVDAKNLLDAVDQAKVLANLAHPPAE
CYP2C19 activ – increases human CYP2C19 enzyme activity | recombinant CYP2C19, luciferin-H EGE luminescence; hits give high values; 0 = fully inhibited enzyme, 1 = untreated enzyme | activation factor at 5 µM | 96,000 tested, under 10 active | AID 1025;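 active = activation factor of at least 2 at 5 µM in the primary screen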;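 also: 0 = wells with 2.5 mM tranylcypromine and 1 = vehicle-only wells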
CYP2C9 act – activators of human CYP2C9 | P11712 | actives 1.4% (n = 96,000) | activation factor at 5 µM | recombinant CYP2C9, luciferin-H conversion, luminescence; hits give high values; factor 1 = untreated enzyme, 0 = blocked;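 active = activation factor of 2 or more for CYP2C9 at a 5 µM dose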;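 also: 0 = sulfaphenazole-blocked wells and 1 = vehicle-only wells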
CYP2C9 inh – blocks human cytochrome P450 2C9 | CYP2C9 Supersomes, luciferin-H conversion, luminescence | inhibition, % at 5 µM | actives 20% (n = 96,000);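 active = blocking of liver enzyme CYP2C9 beyond about 50% at 5 µM, limit read from the data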
Starred values were filed as active, the others as inactive; nt = no result given.

SMILES	CYP2C19 inhib	Pyk2 oligo antag	CYP2C19 activ	CYP2C9 act	CYP2C9 inh
CC1CCN(S(=O)(=O)c2cc(Br)cc(C(=O)NC3=NCCS3)c2)CC1	68*	-2	0.3	0.6	45
COCc1cc(Sc2ccc(Cl)cc2Cl)nc(-c2ccccc2)n1	-5	0.54	1.1	1.2	-19
CCc1ccc(C2CC(c3ccc(Cl)cc3)=NNC2=O)cc1 (stereo not drawn)	84*	-1.1	0.2	0.6	40
O=c1[nH]c(N2CCOCC2)nc2c1CCCC2	-1	1.3	1	1.1	-11
CC(=O)Nc1ccc(N2C(=O)CC(c3ccccc3)CC2=O)cc1	-5	0.13	1	1	-1
O=C(NCC1COCCO1)C1CCN(S(=O)(=O)c2ccccc2)CC1 (stereo not drawn)	1	1.2	1	0.8	20
O=C(CCc1ccccc1O)N/N=C/c1ccc(Sc2cccc3cccnc23)o1	49	-0.8	0.5	0	99*
COC(=O)C1=C(C)N(C)C(C)=C(C(=O)OC)C1c1ccc(F)c(Br)c1	65*	-3.2*	0.4	0.1	94*
O=S(=O)(c1ccc2c(c1)OCO2)N1CCN(c2nnnn2-c2ccccc2)CC1	29	-0.72	0.7	0.7	29
COc1ccc(S(=O)(=O)N(CCc2ccccc2)CC(=O)O)cc1OC	-7	2.1	1.1	0.8	16
O=c1c2ccccc2c(-c2ccccc2)nn1Cc1ccc(Cl)cc1	66*	-0.46	0.3	0.4	58*
CCOC(=O)CC1=C(C(=O)OCC)C(c2cc(OC)c(OC)cc2OC)C(C#N)=C(N)O1 (stereo not drawn)	33	-0.44	0.7	0.5	48
CCCN(CCO)Cc1cccc(Br)c1	17	-0.01	0.8	1.2	-16
Cc1cccc(NC(=O)c2ccccc2O)c1C	16	-0.63	0.8	0.7	34
O=C(O)CCC(=O)N1CCN(c2ccccn2)CC1	1	-0.63	1	1	-1
Nc1cccc(C(=O)Nc2ccc(N)cc2Cl)c1	-8	0.04	1.1	1.6	-57
Cn1c(=O)oc2cc(S(=O)(=O)N3CCCC(C(=O)NCc4ccc5c(c4)OCO5)C3)ccc21 (stereo not drawn)	8	nt	0.9	0.3	68*
CCOC(=O)c1nnn(-c2nonc2N)c1COc1ccc(F)cc1	14	-0.58	0.9	0.2	81*
CCOc1ccc(OCC)c(NC(=O)C2CCN(c3ncccn3)CC2)c1	30	1.1	0.7	0.5	52*
CCOc1cc(S(=O)(=O)Nc2ccccc2CC)ccc1Cl	82*	-0.3	0.2	1.8	-85
CC1CCCCN1Cc1cnc(Cl)s1 (stereo not drawn)	28	0.13	0.7	1	-5
CC(C)c1cc(=O)oc2c3c4c(cc12)CCCN4CCC3	87*	2.5	0.1	0.9	13
O=C(CCl)NCc1c(Cl)cccc1-n1cccc1	16	0.6	0.8	1	-1
CCOC(=O)c1c(-c2ccc(C)cc2)csc1NC(=S)NC(=O)c1ccccc1	6	-0.83	0.9	0.1	93*
CCOC(=O)C(NCc1ccc2c(c1)OCO2)(NC(=O)CC)C(F)(F)F (stereo not drawn)	97*	0.39	0	0.1	88*
SMILES	CYP2C19 inhib	Pyk2 oligo antag	CYP2C19 activ	CYP2C9 act	CYP2C9 inh
Cc1cc(O)c(/C=N/Nc2cccc(Cl)c2)c(=O)o1	58*	-0.13	0.4	0.3	71*
COC(=O)[C@H](C)NC(=O)NC1CCN(Cc2ccccc2)CC1	0	-0.09	1	1	4
Cc1cccc(NC2=NCC(=O)N2CCc2ccccc2)c1	-3	-0.33	1	1	2
C=CCNc1nc(-c2ccc(O)c(C(N)=O)c2)cs1	75*	0.32	0.3	0.9	11
Cc1ccc(N(CC(=O)Nc2cc(Cl)ccc2Oc2ccccc2)S(C)(=O)=O)c(C)c1	61*	-1.9	0.4	0.5	46
COc1ccc(S(=O)(=O)N(C)CC(=O)NC2CCCC2)cc1Cl	55*	0.29	0.4	1.8	-77
COc1ccc2c(c1)c(C(C)=O)c(C)n2-c1ccccc1	97*	0.02	0	0.1	88*
CCOC(=O)c1cnc(SC)nc1Oc1cccc(NC(=O)c2ccc(Cl)cc2)c1	5	0.2	0.9	0.6	42
CCOC(=O)c1sc2nccc(N(C)C)c2c1N=CNOCc1ccccc1	61*	-0.89	0.4	0.3	72*
O=C1C2=C(Nc3ccccc3SC2c2ccco2)c2ccccc21 (stereo not drawn)	19	-0.54	0.8	0.2	78*
CCC(C(=O)NC1CCCC1)N(C(=O)Cn1nnc(-c2cccs2)n1)c1cnc2ccccc2c1 (stereo not drawn)	0	-0.43	1	1	-3
CS(=O)(=O)N(CC(=O)NC1CCCCC1)c1cccc(Cl)c1	30	-0.22	0.7	0.8	19
COC(=O)c1cccc(NS(=O)(=O)c2cccs2)c1C	14	-0.45	0.9	0.3	74*
CC1CCCC(C)N1C(=O)CSc1nnnn1Cc1ccccc1 (stereo not drawn)	20	0.76	0.8	0.9	5
CN1CCN(Cc2ccc(-c3ccc(Cl)cc3)o2)CC1	57*	0	0.4	0.9	7
CCCCOc1ccc(CNn2c(C)nc3ccccc3c2=O)cc1	91*	-0.05	0.1	0.3	67*
COCCN(C(=O)CCCC(=O)Nc1ccccn1)C(C(=O)NC1CCCC1)c1ccc(C)cc1 (stereo not drawn)	47	-0.48	0.5	0.7	28
CCOc1cccc(NC(=O)C2CC(=O)NC(=Nc3ccccc3)S2)c1 (stereo not drawn)	19	-0.12	0.8	0.4	62*
Cc1ccc(CN(c2ccc(C(=O)N3CCCC3)cc2)S(C)(=O)=O)cc1	11	0.39	0.9	0.7	27
COc1ccc(CCNC(=S)Nc2cccc(C)c2C)cc1	58*	-0.61	0.4	0.7	26
c1ccc(C2=Nn3c(nnc3-c3cc(-c4ccccc4)n[nH]3)SC2)cc1	-15	-3.3*	1.1	1.2	-16
CCn1cc(C(=O)N2CCN(c3cccc(Cl)c3)CC2)c2cc(OC)c(OC)cc2c1=O	76*	-0.64	0.2	0.2	80*
Nc1ccc(C(=O)OCc2nc3ccccc3[nH]2)cc1	81*	0.15	0.2	0.9	9
O=C1CC(c2ccccc2)CC(O)=C1C=NCc1ccc(Cl)cc1 (stereo not drawn)	29	0.54	0.7	0.9	14
COc1ccccc1OCC(=O)Nc1ccccc1C(=O)NCc1ccco1	nt	-0.21	nt	nt	nt
Cc1ccn2cc(CSc3ccccc3N)nc2c1	39	0.16	0.6	0.8	19
CCn1cc(S(=O)(=O)CC(=O)Nc2ccc(C)cc2)c2ccccc21	90*	0.36	0.1	0.7	32
Cc1ccc(N2C(=O)C(Cl)=C(NCc3ccccc3)C2=O)c(C)c1	51*	-0.88	0.5	0.5	53*

Bioassay records as filed in PubChem.
